{"source": "PubChem BioAssay (EPA / NIEHS)", "note": "Where a structure was tested more than once in an assay, its records may differ in their call. Active and inactive are the calls of the source. How the source made its calls: active means hit-call score of the fitted dose curve at least 0.9, where 1 is the maximum; inactive means score below 0.9."}
{"read-out": "CD40, CD40 (gene 958)", "assay": "BSK_LPS_CD40: BioMAP Diversity Plus: LPS Assay for CD40 Biomarker Activity (AID 2283076)", "settings": "primary human HUVEC with PBMC; actives raise or lower the signal", "experimental": "BSK_LPS is a cell-based, multiplexed-readout assay that uses umbilical vein endothelium and peripheral blood mononuclear cells, a human vascular primary cell co-culture, with measurements taken at 24 hours after chemical dosing in a 96-well plate.BSK_LPS_CD40 is an assay component measured in the BSK_LPS assay. It measures CD40 antibody related to regulation of gene expression using ELISA technology.Data from the assay component BSK_LPS_CD40 was analyzed into 1 assay endpoint. This assay endpoint, BSK_LPS_CD40, was analyzed with bidirectional fitting relative to DMSO as the negative control and baseline of activity. Using a type of binding reporter, gain or loss-of-signal activity can be used to understand changes in the signaling as they relate to the gene CD40. Furthermore, this assay endpoint can be referred to as a primary readout, because this assay has produced multiple assay endpoints where this one serves a signaling function. To generalize the intended target to other relatable targets, this assay endpoint is annotated to the cytokine intended target family, where the subfamily is inflammatory factor.\nThe levels of cell surface (or secreted, indicated by the prefix \"s\") biomarker endpoints were measured by ELISA. Overt cytotoxicity to cells in confluent adherent cultures (all systems other than the BT system) was assessed by measuring total protein levels using sulforhodamine B (SRB) staining in parallel cultures at the time of biomarker measurements, indicated as SRB endpoints. For proliferation assays for adherent cell types, individual cell types are cultured at sub-confluence and relative cell numbers quantified by SRB staining at time points optimized for each system (48 h: 3C and CASM3C systems; 72 h: BT and HDF3CGF systems; 96 h: SAg system). SRB was performed by staining cells with 0.1% SRB after fixation with 10% TCA and reading wells at 560 nm.Viability and proliferation of PBMC (T cells) was quantified by Alamar Blue reduction for the SAg and BT systems. For PBMC viability (referred to as PBMC Cytotoxicity within the assay endpoint names), cells were plated (75,000/well in a 96-well plate) and then chemical samples added for 1 h before addition of activators, SEB and TSST-1 (20 ng/mL final concentration each). Cells were incubated for 90 h. Then, Alamar Blue (20 uL/well) (Invitrogen, Cat DAL1100) was added for 6 h, and the plates were read with a fluorescence microplate reader at 546/580 nm (excitation/emission). For PBMC proliferation, cells were plated and activated as above but incubated for only 16 h prior to addition of Alamar Blue. Plates were read after 6 h."}
{"smiles": "Nc1ccc(Cl)cc1", "outcome": "inactive"}
{"smiles": "N#Cc1cc([N+](=O)[O-])ccc1N", "outcome": "inactive"}
{"smiles": "CCOS(=O)(=O)OCC", "outcome": "inactive"}
{"smiles": "c1cc2c3c(cccc3c1)CC2", "outcome": "inactive"}
{"smiles": "CCOP(=S)(S)OCC", "outcome": "inactive"}
{"smiles": "OCC(F)(F)OC(F)(F)C(F)(F)OC(F)(F)C(F)(F)OC(F)(F)CO", "outcome": "inactive", "AC50": "7.62 µM (active)"}
{"smiles": "O=P(Oc1ccccc1)(Oc1ccccc1)Oc1ccccc1", "AC50": "23.6 µM (active)"}
{"smiles": "C=CC(=O)OCC(CC)(COC(=O)C=C)COC(=O)C=C", "AC50": "1.35 µM (active)"}
{"smiles": "c1nc[nH]n1", "outcome": "inactive"}
{"smiles": "CC(C)Nc1ccc(Nc2ccccc2)cc1", "AC50": "14 µM (active)"}
{"smiles": "O=C(O)C(F)(OC(F)(F)C(F)(F)C(F)(F)F)C(F)(F)F", "note": "(stereo not given)", "outcome": "inactive"}
{"smiles": "O=C(O)C(F)(F)OC(F)(F)C(F)(F)OC(F)(F)F", "outcome": "inactive"}
{"smiles": "CCCCCCCc1ccc(O)cc1", "AC50": "30.9 µM (active)"}
{"smiles": "c1ccc2c(c1)Nc1ccccc1S2", "outcome": "inactive"}
{"smiles": "c1ccc(OP(Oc2ccccc2)Oc2ccccc2)cc1", "outcome": "inactive"}
{"smiles": "CC(O)C(F)(F)C(F)(F)F", "note": "(stereo not given)", "outcome": "inactive"}
{"smiles": "OCC(F)(F)OC(F)(F)C(F)(F)OC(F)(F)C(F)(F)OC(F)(F)F", "outcome": "inactive", "AC50": "41 µM (active)"}
{"smiles": "CCCCOCCOP(=O)(OCCOCCCC)OCCOCCCC", "outcome": "inactive"}
{"smiles": "CCN(CC)c1ccccc1", "outcome": "inactive"}
{"smiles": "CC(C)(C)c1ccc(O)cc1", "outcome": "inactive"}
{"smiles": "CCCCc1ccccc1", "outcome": "inactive"}
{"smiles": "O=S(=O)(F)C(F)(F)C(F)(F)C(F)(F)C(F)(F)C(F)(F)C(F)(F)C(F)(F)C(F)(F)F", "outcome": "inactive"}
{"smiles": "COCCOCCO", "outcome": "inactive"}
{"smiles": "CCOP(=S)(Oc1ccc([N+](=O)[O-])cc1)c1ccccc1", "note": "(stereo not given)", "outcome": "inactive"}
{"smiles": "Nc1ccc2ccccc2c1", "outcome": "inactive"}
{"smiles": "FC(F)(F)C(F)(C(F)(F)F)C(F)(F)C(F)(F)CC1CO1", "note": "(stereo not given)", "outcome": "inactive"}
{"smiles": "O=C(O)C(F)(F)C(F)(F)C(=O)O", "outcome": "inactive"}
{"smiles": "Cc1ccc([N+](=O)[O-])cc1C", "outcome": "inactive"}
{"smiles": "ClC1=C(Cl)C2(Cl)C3C(Cl)C(Cl)CC3C1(Cl)C2(Cl)Cl", "note": "(stereo not given)", "AC50": "14.9 µM (active)"}
{"smiles": "CCOP(=S)(OCC)SCn1nnc2ccccc2c1=O", "outcome": "inactive"}
{"smiles": "O=c1ssc(Cl)c1Cl", "AC50": "3.38 µM (active)"}
{"smiles": "ClC(Cl)(Cl)c1ccccc1", "outcome": "inactive"}
{"smiles": "CCOP(=S)(NC(C)C)Oc1ccccc1C(=O)OC(C)C", "note": "(stereo not given)", "outcome": "inactive"}
{"smiles": "O=C(O)C=CC(F)(C(F)(F)F)C(F)(F)F", "outcome": "inactive"}
{"smiles": "O=C(O)C(F)(F)OC(F)(F)C(F)(F)OC(F)(F)C(=O)O", "outcome": "inactive"}
{"smiles": "CCOc1ccc(C(C)(C)COCc2cccc(Oc3ccccc3)c2)cc1", "outcome": "inactive"}
{"smiles": "CC(Cl)CN(C)C", "note": "(stereo not given)", "outcome": "inactive"}
{"smiles": "Cc1c([N+](=O)[O-])cc2c(c1[N+](=O)[O-])C(C)(C)CC2(C)C", "AC50": "0.807 µM (active)"}
